Experimental data: the supplement of paper PMC12808144

tested on: Mel-DCC-11-R; assay: cell viability relative to DMSO control (fraction of DMSO control); higher = less cytotoxic, active = 0.8 or less; settings: 1 µM; 120 h; vemurafenib co-treatment 0 µM
In short: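 The screen used 384-well plates acoustically pre-spotted with 315 approved anti-cancer drugs from TargetMol, each at 1 µM in duplicate. Into each well went 40 µl of cells, 2500 NHEM-hTERT immortalized melanocytes or 1500 of patient-derived Mel-DCC-11 or its resistant subline Mel-DCC-11-R, and plates were kept 120 h, with the subline also tested alongside 8 µM of its selecting drug. Readout was by ATPlite 1step luminescence. Viability values were normalised to vehicle-treated controls and averaged between duplicates.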

Q: With `CNNCc1ccc(C(=O)NC(C)C)cc1.Cl` [Procarbazine hydrochloride] as the compound, how does the cell viability read?
A: Its cell viability is 1.04 (inactive).

Q: For `CC1(C)CCC(CN2CCN(c3ccc(C(=O)NS(=O)(=O)c4ccc(NCC5CCOCC5)c([N+](=O)[O-])c4)c(Oc4cnc5[nH]ccc5c4)c3)CC2)=C(c2ccc(Cl)cc2)C1`, which cell viability is on record?
A: The cell viability was 1.04 (inactive).

Q: With `CC1=C(/C=C/C(C)=C/C=C/C(C)=C/C=C/C=C(C)/C=C/C=C(C)/C=C/C2=C(C)CCCC2(C)C)C(C)(C)CCC1` [Beta-Carotene] as the compound, how does the cell viability read?
A: Its cell viability is 0.829 (inactive).

Q: How did the cell viability turn out when `CC(C)(O)CNc1nc(Nc2ccnc(C(F)(F)F)c2)nc(-c2cccc(C(F)(F)F)n2)n1` [Enasidenib] was run?
A: The cell viability was 1.3 (inactive).

Q: How did the cell viability turn out when `COc1ccc2[nH]cc(CCNC(C)=O)c2c1` [Melatonine] was run?
A: The cell viability was 0.786 (active).

Q: `Nc1nc(F)nc2c1ncn2[C@@H]1O[C@H](CO)[C@@H](O)[C@@H]1O` [Fludarabine] was tested. Which cell viability did it give?
A: The cell viability was 1.2 (inactive).

Q: For `CCN1CCN(Cc2ccc(Nc3ncc(F)c(-c4cc(F)c5nc(C)n(C(C)C)c5c4)n3)nc2)CC1.CS(=O)(=O)O` [abemaciclib mesylate], which cell viability is on record?
A: Its cell viability is 1.8 (inactive).

Q: With `CC(C)Cn1cnc2c(N)nc3ccccc3c21` [Imiquimod] as the compound, how does the cell viability read?
A: The cell viability was 0.897 (inactive).

Q: How did the cell viability turn out when `C=C[C@H]1[C@@H](O[C@@H]2O[C@H](CO)[C@@H](O)[C@H](O)[C@H]2O)OC=C2C(=O)OCC[C@]21O` [Swertiamarin] was run?
A: The cell viability was 0.976 (inactive).

Q: How did the cell viability turn out when `COc1cccc2c1C(=O)c1c(O)c3c(c(O)c1C2=O)C[C@@](O)(C(=O)CO)C[C@@H]3O[C@H]1C[C@H](N)[C@H](O[C@H]2CCCCO2)[C@H](C)O1` [Pirarubicin] was run?
A: The cell viability was 0.233 (active).

Q: Which cell viability does the source give for `CC(C)[C@H](NC(=O)[C@H](CC(=O)O)NC(=O)[C@H](CCCCN)NC(=O)[C@@H](N)CCCNC(=N)N)C(=O)N[C@@H](Cc1ccc(O)cc1)C(=O)O` [Thymopentin] here?
A: Its cell viability is 1.21 (inactive).

Q: `Cc1ccc(NC(=O)C2(c3ccc4c(c3)OC(F)(F)O4)CC2)nc1-c1cccc(C(=O)O)c1` [Lumacaftor] was tested. Which cell viability did it give?
A: The cell viability was 0.946 (inactive).

Q: For `CS(=O)(=O)OCCCCOS(C)(=O)=O` [Busulfan], which cell viability is on record?
A: The cell viability was 0.994 (inactive).

Q: `O=C([O-])CCCc1ccccc1.[Na+]` [Sodium Phenylbutyrate] was tested. Which cell viability did it give?
A: The cell viability was 1 (inactive).

Q: How did the cell viability turn out when `COc1ccc2cc3[n+](cc2c1OC)CCc1cc2c(cc1-3)OCO2` [Berberine] was run?
A: The cell viability was 1.05 (inactive).

Q: How did the cell viability turn out when `COc1cc2ncnc(Nc3ccc(F)c(Cl)c3)c2cc1OCCCN1CCOCC1` [Gefitinib] was run?
A: The cell viability was 0.893 (inactive).

Q: With `C/C=C1/NC(=O)[C@H]2CSSCC/C=C/[C@H](CC(=O)N[C@H](C(C)C)C(=O)N2)OC(=O)[C@H](C(C)C)NC1=O` [Romidepsin] as the compound, how does the cell viability read?
A: The cell viability was 0.0525 (active).

Q: With `Cc1c(C(=O)Nc2ccc(N3C[C@@H](C)O[C@@H](C)C3)nc2)cccc1-c1ccc(OC(F)(F)F)cc1` [Sonidegib] as the compound, how does the cell viability read?
A: Its cell viability is 1.03 (inactive).

Q: With `C[C@@H]1C[C@H]2[C@@H]3CCC4=CC(=O)C=C[C@]4(C)[C@@]3(F)[C@@H](O)C[C@]2(C)[C@@]1(O)C(=O)COP(=O)([O-])[O-].[Na+].[Na+]` [Dexamethasone Sodium Phosphate] as the compound, how does the cell viability read?
A: Its cell viability is 1.16 (inactive).

Q: For `Cc1ccc(NC(=O)c2ccc(CN3CCN(C)CC3)cc2)cc1Nc1nccc(-c2cccnc2)n1` [Imatinib], which cell viability is on record?
A: Its cell viability is 0.978 (inactive).

Q: With `CC(C)(S)[C@@H](N)C(=O)O` [Artamine] as the compound, how does the cell viability read?
A: The cell viability was 1.12 (inactive).

Q: Which cell viability does the source give for `CCS(=O)(=O)N1CC(CC#N)(n2cc(-c3ncnc4[nH]ccc34)cn2)C1` [Baricitinib] here?
A: The cell viability was 1 (inactive).

Q: With `CCc1cc2c(cc1N1CCC(N3CCOCC3)CC1)C(C)(C)c1[nH]c3cc(C#N)ccc3c1C2=O` [Alectinib] as the compound, how does the cell viability read?
A: The cell viability was 1.12 (inactive).

Q: With `CS(=O)(=O)O.Cc1ccc(NC(=O)c2ccc(CN3CCN(C)CC3)cc2)cc1Nc1nccc(-c2cccnc2)n1` [Imatinib Mesylate] as the compound, how does the cell viability read?
A: The cell viability was 0.94 (inactive).

Q: With `COC(=O)N[C@H](C(=O)N1CC2(CC2)C[C@H]1c1ncc(-c2ccc3c(c2)C(F)(F)c2cc(-c4ccc5nc([C@@H]6[C@H]7CC[C@H](C7)N6C(=O)[C@@H](NC(=O)OC)C(C)C)[nH]c5c4)ccc2-3)[nH]1)C(C)C` [Ledipasvir] as the compound, how does the cell viability read?
A: The cell viability was 1.13 (inactive).

Q: Which cell viability does the source give for `CC(C)C[C@H](NC(=O)[C@@H](O)[C@H](N)Cc1ccccc1)C(=O)O` [Ubenimex] here?
A: Its cell viability is 1.12 (inactive).

Q: With `Cl.NNc1nncc2ccccc12` [Hydralazine hydrochloride] as the compound, how does the cell viability read?
A: Its cell viability is 1.03 (inactive).

Q: How did the cell viability turn out when `Nc1c2ccccc2nc2ccccc12` [Aminacrine] was run?
A: Its cell viability is 1.26 (inactive).

Q: `CC(=O)c1c(C)c2cnc(Nc3ccc(N4CCNCC4)cn3)nc2n(C2CCCC2)c1=O` [Palbociclib] was tested. Which cell viability did it give?
A: The cell viability was 1.76 (inactive).

Q: Which cell viability does the source give for `C[C@@H](Oc1cc(-c2cnn(C3CCNCC3)c2)cnc1N)c1c(Cl)ccc(F)c1Cl` [Crizotinib] here?
A: The cell viability was 1.16 (inactive).

Q: `CCc1ccc(CCOc2ccc(CC3SC(=O)NC3=O)cc2)nc1.Cl` (stereo unspecified) [Pioglitazone hydrochloride] was tested. Which cell viability did it give?
A: The cell viability was 0.921 (inactive).

Q: `O=C(/C=C\n1cnc(-c2cc(C(F)(F)F)cc(C(F)(F)F)c2)n1)NNc1cnccn1` [Selinexor] was tested. Which cell viability did it give?
A: Its cell viability is 1.59 (inactive).

Q: For `Nc1nc(=O)c2c(CCc3ccc(C(=O)N[C@@H](CCC(=O)O)C(=O)O)cc3)c[nH]c2[nH]1` [Pemetrexed acid], which cell viability is on record?
A: The cell viability was 1.22 (inactive).

Q: `O=NN(CCCl)C(=O)NCCCl` [Carmustine] was tested. Which cell viability did it give?
A: Its cell viability is 0.987 (inactive).

Q: Which cell viability does the source give for `COc1ccc(-c2cc(=S)ss2)cc1` [Anethole trithione] here?
A: The cell viability was 1.04 (inactive).

Q: Which cell viability does the source give for `CCCCCCCCCCCCCCCCCCOCC(O)CO` (stereo unspecified) [Batyl alcohol] here?
A: Its cell viability is 0.92 (inactive).
